The campaign covered roughly 310,000 compounds. About 3,900 (1.3%) were called active.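 Rule for the calls: active = calcium-response B-score plate-corrected more than 3 library SD below zero, starting fluorescence within 5 deviations, no agonist response on first addition; inactive = the rest.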 Only a selection was taken, and actives are over-represented in it overall.
biological target: Mas-related G-protein coupled receptor member X1 (Homo sapiens) (UniProt Q96LB2); assay: antagonists of human MrgX1 receptor, primary screen, HEK293 cells, Fluo-4 calcium flux (AID 588676); settings: Fluo-4, BAM8-22 antagonism, at 10 µM; active compounds read low;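 for B-score: peak minus trough fluorescence over baseline after final BAM8-22 challenge near maximal dose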
Sequence (Q96LB2 whole entry, looked up): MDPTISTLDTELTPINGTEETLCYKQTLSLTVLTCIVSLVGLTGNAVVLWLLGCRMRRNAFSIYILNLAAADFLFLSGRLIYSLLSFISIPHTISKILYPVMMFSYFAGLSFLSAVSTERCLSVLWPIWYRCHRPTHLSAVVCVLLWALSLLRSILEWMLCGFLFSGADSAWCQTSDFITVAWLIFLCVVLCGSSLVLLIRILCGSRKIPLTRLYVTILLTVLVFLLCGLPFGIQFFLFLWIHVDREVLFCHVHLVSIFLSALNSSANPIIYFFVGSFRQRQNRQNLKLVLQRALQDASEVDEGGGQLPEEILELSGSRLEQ

SMILES	B-score
O=C(COc1ccc(-n2cnnn2)cc1)Nc1ccccc1Cl	inactive
COc1cc([N+](=O)[O-])ccc1NC(=S)N1CCN(c2ccccn2)CC1	-5.85 (active)
CC(Oc1ccc(F)cc1)C(=O)Nc1ccccc1C(=O)NC1CC1 (stereo not drawn)	-5.83 (active)
CCOC(=O)c1sc(NC(=O)CSc2nnc(-c3ccco3)o2)c(C(=O)OCC)c1C	inactive
Cc1ccc(S(=O)(=O)N(C)c2nc3ccccc3n3c(C(C)C)nnc23)cc1	inactive
O=C(NCCCN1CCOCC1)c1ccc([N+](=O)[O-])cc1[N+](=O)[O-]	inactive
CCOC(=O)C1=C(O)/C(=C/c2cc(C)n(-c3ccccc3)c2C)N=C1C	-4.95 (active)
CN(c1ccccc1)S(=O)(=O)c1ccc(Cl)c(C(=O)OCC(=O)N2CCOCC2)c1	inactive
O=C(Nc1ccccc1Cl)N1CCN(c2ccc3nncn3n2)CC1	-4.64 (active)
O=C(Cn1cc(C(=O)C2CC2)c2ccccc21)Nc1ccccc1Cl	inactive
COc1ccccc1CNC(=O)C1CCCN(S(=O)(=O)c2cccc3cccnc23)C1 (stereo not drawn)	inactive
COC(=O)C1=C(C(=O)OC)C2(OC1c1ccc(Br)cc1)C(=O)c1ccccc1C2=O (stereo not drawn)	inactive
CN(c1cccc(NC(=O)Nc2ccc(Cl)cc2)c1)S(C)(=O)=O	-8.9 (active)
Cc1ccccc1NC(=O)Cn1cc(C(=O)C2CC2)c2ccccc21	inactive
O=C(NC(=S)Nc1cccc(-c2ccc(CO)o2)c1)c1cccs1	inactive
CCn1c(COc2cccc(OC)c2)nnc1SCC(=O)N1CCOCC1	inactive
O=C(C1CC(=O)N(c2ccc(F)cc2)C1)N1CCN(c2ccccc2)CC1 (stereo not drawn)	inactive
COc1ccc(C(=O)CSc2n[nH]c(N)n2)cc1	-4.92 (active)
COc1ccc(NS(=O)(=O)c2ccc(NC(=O)c3ccc(N(C)S(C)(=O)=O)cc3)cc2)cc1	inactive
Cc1ccc(C(=O)N2CC(=O)Nc3ccc(F)cc3C2c2ccc(F)cc2)cc1 (stereo not drawn)	inactive
CCOCCCn1c(NN)nc2ccccc2c1=O	inactive
O=C(Nc1cc(S(=O)(=O)N2CCOCC2)ccc1Cl)c1cc(=O)c2ccccc2o1	inactive
COC(=O)[C@@H]1C[C@@]2(O)[C@@H](O)[C@@H](O)[C@@H](O)C[C@H]2N1Cc1ccc(C)s1	inactive
O=C1c2ccccc2C(Nc2ccc3c(c2)OCCO3)N1Cc1ccco1 (stereo not drawn)	inactive
CCN(CC)S(=O)(=O)c1ccc(N(C)Cc2cccc(OC)c2OC)nc1	inactive
O=C(CN1CCN(c2ccccn2)CC1)Nc1ccc(Br)cc1	inactive

SMILES	B-score
COc1cc(C(=O)N(Cc2ccc(N(C)C)cc2)C2CCS(=O)(=O)C2)cc(OC)c1OC (stereo not drawn)	-4.58 (active)
Cc1ccccc1NC(=O)CCOc1ccccc1	inactive
O=[N+]([O-])c1ccc(NCCCN2CCOCC2)c(Cl)c1	inactive
Cc1ccc2oc(=O)c3cnn(CC(=O)N(Cc4ccco4)C4CCCCC4)c3c2c1	inactive
CC(=O)c1cnn(-c2cc(Oc3ccc(F)cc3)ncn2)c1C	inactive
Cc1ccc(CNC(=O)CCNS(=O)(=O)c2ccc(Br)s2)cc1	inactive
COc1cc(CC(=O)N2CCC(n3nccc3NC(=O)C3CC3)CC2)cc(OC)c1OC	inactive
O=C(N/N=C/c1ccccc1O)C1CCCC1	-4.79 (active)
Fc1ccccc1Cc1ccc(Cl)nn1	inactive
CCOC(=O)C1=C(c2ccc(OC)cc2)C(=O)c2ccccc2C1=O	inactive
Cc1ccc(C)n1NC(=O)c1ccc([N+](=O)[O-])cc1	inactive
O=C(COC(=O)c1ncc(Cl)c(Cl)c1Cl)NCc1cccs1	inactive
Cc1ccc([C@@H]2CC=C(C(=O)O)[C@H](c3cccc(Cl)c3)N2S(=O)(=O)c2ccc(C)cc2)cc1	inactive
O=c1[nH]snc1-c1c(Cl)cccc1Cl	inactive
CN(C)CCn1c(=S)[nH]c2ccc(Cl)cc2c1=O	-7.49 (active)
Oc1c(Cl)cc(Cl)c(Cl)c1Cc1c(O)c(Cl)cc(Cl)c1Cl	-8.06 (active)
Cc1c(CN2CCCCC2)c(O)n(CCO)c(=O)c1C#N	inactive
CCOC(=O)c1c(NC(=O)CCl)sc(C(=O)N(CC)CC)c1C	inactive
CC(C)CNC(=O)COC(=O)/C=C/c1ccco1	inactive
O=C(NC1CCCC1)C(c1ccccn1)N(C(=O)c1csnn1)C1CCCC1 (stereo not drawn)	inactive
NC(N)=NCCCc1cn(CC(=O)N2CCNCC2)nn1	inactive
Cc1ccc(S(=O)(=O)N2[C@@H](c3ccccc3F)C(C(=O)O)=CC[C@H]2c2ccc(Cl)cc2)cc1	inactive
Cc1cc(C)cc(NC(=O)C2CCN(c3nc(C)cc(C)n3)CC2)c1	inactive
CC(C)(C)n1c(=O)[nH]c2c(c1=O)CCC2	-7.85 (active)
CC(NC(=O)CNC(=O)Cc1cccc2ccccc12)c1ccc(S(N)(=O)=O)cc1 (stereo not drawn)	inactive
CCOCCCNC(=O)C1(O)c2cc(Br)ccc2NC(=O)N1c1ccc(C)c(C)c1 (stereo not drawn)	inactive

SMILES	B-score
CC(NC(=O)CCCC1CCCCC1)c1ccc(S(N)(=O)=O)cc1 (stereo not drawn)	inactive
Cc1ccc(NC(=O)Nc2cccnc2)cc1	inactive
Nc1cccc(S(=O)(=O)Nc2ccc(SC(F)F)cc2)c1	inactive
COc1ccc(/C(O)=C2/C(=O)C(=O)N(CC3CCCO3)C2c2ccc(OC)c(OC)c2)cc1 (stereo not drawn)	inactive
Cc1cccc(N2C(=O)c3ccc(C(=O)Nc4cccc(C(=O)O)c4)cc3C2=O)c1	inactive
C#CCOCCOCCOCCNc1nc(N2CCN(C(=O)C(Cc3ccc(O)cc3)n3cc(C(N)CC(C)C)nn3)CC2)nc(N2CCN(C(=O)C(Cc3ccc(O)cc3)n3cc(C(N)C(C)CC)nn3)CC2)n1 (stereo not drawn)	inactive
COc1ccc(NS(=O)(=O)c2ccc(F)cc2F)cn1	inactive
O=C(O)CN1CCN(C(c2ccccc2)c2ccccc2)CC1	inactive
O=[N+]([O-])c1cc(Cl)cc(/C=N/NC(=S)Nc2cc(S(=O)(=O)N3CCOCC3)ccc2Cl)c1O	-7.04 (active)
CCOc1ccccc1NC(=O)COc1ccc(S(=O)(=O)N2CCCC2)cc1	inactive
Cc1cc(Cl)ccc1NC(=S)NCCCN1CCCC1=O	inactive
COc1cc2c(cc1OC)C(Nc1ccc(S(N)(=O)=O)cc1)=NC(C)(C)C2	inactive
O=C(CN1CCN(c2ccccn2)CC1)NC1CCCCC1	-5.03 (active)
COc1cccc(N(CC(=O)Nc2cccc(N(C)S(C)(=O)=O)c2)S(C)(=O)=O)c1	inactive
COCCCNC(=O)C1CCN(c2ccc(N3CCOCC3)nn2)CC1	-6.39 (active)
O=C1CSC(=S)N1c1ccc(Cl)c(Cl)c1	inactive
CCN(CC)c1ccc(C(=O)NNC(=O)CCc2nc3ccccc3c(=O)[nH]2)cc1	inactive
CCc1nnc(NC(=O)CCC(=O)N2CCN(c3cc(C)ccc3C)CC2)s1	inactive
CC1(C)CC(N2CCN(C(c3ccccc3)c3ccccc3)CC2)=CC(=[N+]2CCCCC2)C1	-4.89 (active)
CCOC(=O)C1CCN(C(=O)CN2C(=O)c3cccnc3Oc3ccc(C)cc32)CC1	inactive
Cc1ccccc1OCC(=O)Nc1nc(C)c(C(=O)N(C)C)s1	inactive
Nc1ccc2nc3c(=O)[nH]c(=S)[nH]c3nc2c1	inactive
CCN(CC)c1ccc(NC(=O)CN2CCN(c3ccccn3)CC2)cc1	inactive
Cc1cccc2c1-c1sc(C(=O)NCCCN3CCc4ccccc4C3)cc1CO2	inactive
Cc1ccc(OCCCn2c(=O)oc3ccccc32)cc1	inactive
CC(NCc1cccs1)C(=O)Nc1cc(Cl)cc(Cl)c1 (stereo not drawn)	inactive

SMILES	B-score
COc1ccc(/C=C2\SC(=S)N(CCC(=O)Nc3ccccn3)C2=O)cc1OC	inactive
COC(=O)c1ccc(NC(=O)CSc2nc(N)c(NC(=O)c3ccc(Br)o3)c(=O)[nH]2)cc1	inactive
O=C(Nc1cccc(-c2nc3ccccc3[nH]2)c1)c1ccc(C(=O)Nc2cccc(-c3nc4ccccc4[nH]3)c2)cc1	inactive
NS(=O)(=O)c1ccccc1NC(=O)c1c(O)c2ccccc2[nH]c1=O	inactive
O=C(NCC(=O)N(Cc1cccs1)C(C(=O)NC1CCCCC1)c1ccco1)c1cccs1 (stereo not drawn)	inactive
COC(=O)[C@@H]1CC[C@H](C)[C@@H](c2ccc(C)cc2)N1C(=O)c1ccc(/C=N/O[C@H](C)c2cn([C@@H]3COC[C@H]3O)nn2)cc1	inactive
O=C(CCN1C(=O)C2C3C=CC(C3)C2C1=O)Oc1ccc2ccccc2c1 (stereo not drawn)	inactive
CC(C)(C)n1nc2c(c1NC(=O)c1ccc(S(=O)(=O)N3CCCC3)cc1)CS(=O)C2 (stereo not drawn)	-5.73 (active)
Oc1ccccc1C=NC1CCCCC1N=Cc1ccccc1O (stereo not drawn)	inactive
CC(=O)N(C1=C(Cl)C(=O)c2ccccc2C1=O)c1ccc(C(=O)O)cc1	-18.7 (active)
Cc1nn(-c2ccccc2)c(=O)c2noc(C)c12	inactive
O=C(c1ccc(Oc2ccc(Cl)cc2)c([N+](=O)[O-])c1)N1CCCC1	inactive
Cc1nnc(SCC(=O)Nc2ccc(S(=O)(=O)Nc3ccc(Cl)nn3)cc2)s1	inactive
Cc1c(C=O)c2ccccn2c1C(=O)c1ccncc1	inactive
O=C(NCC(=O)N1CCN(c2ncc(C(F)(F)F)cc2Cl)CC1)c1ccc(Br)o1	inactive
COc1ccc(CC(=O)c2ccc(O)cc2O)cc1OC	inactive
CC1CCC(N2CC(=O)N(Cc3ccc4c(c3)OCO4)C(c3ccc(F)cc3)C2=O)CC1 (stereo not drawn)	inactive
CCCCOC(=O)CNc1nnc(SCC(=O)OCC)[nH]c1=O	-10.5 (active)
O=C(Nc1cccnc1Cl)c1cc(-c2ccccc2O)on1	inactive
Cc1cc(N2C(=O)C(O)=C(C(=O)c3ccc(C)o3)C2c2ccc(OCc3ccccc3)cc2)no1 (stereo not drawn)	inactive
COc1ccc(CNC(=O)CSc2n[nH]c(N)n2)cc1OC	inactive
CCOc1ccccc1OCC(=O)Nc1ccccc1C(=O)NC1CC1	inactive
COc1ccc(Cl)cc1NC(=O)CNc1ccccc1F	inactive
CCN1CCN(c2cc3nc(C)n(Cc4ccccc4)c(=O)c3cc2NC(=O)c2ccccc2F)CC1	inactive
COc1ccc(-c2cc(C(=O)N(C)Cc3ccc(OC)c(OC)c3OC)c3ccccc3n2)cc1OC	inactive

Reference: PubChem BioAssay AID588676 (Johns Hopkins Ion Channel Center, 2011)
